Assay outcomes as filed in PubChem.
Compounds with a hit are over-represented: about 2.5% of the library has one in this group of screens.
MEKK2 mut-MEK5 = MEK5 binding signal on mutant MEKK2 PB1, primary screen, biochemical, multiplex bead flow cytometry, Alexa488-MEK5; percent response, % at 10 µM; actives 0.35% (n = 290,000); Alexa488-MEK5 binding to MEKK2 mutant; in the data active means percent response above about 24%, passing the limit was not always enough
MEKK3 PB1 HTS = modulators of MEKK3-MEK5 PB1 binding, primary screen, biochemical, wildtype MEKK3, multiplex bead flow cytometry, Alexa488-MEK5; binding response (% of control), % at 10 µM; AID 1529, 2009; actives 1.4% (n = 290,000); bead-based flow cytometry, Alexa488-MEK5 binding to MEKK3; actives lie on both sides; 0 = blocked by unlabeled MEK5, 100 = vehicle;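 active means binding response more than 3 SD above or below the average of its plate-row segment, actives on both sides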;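 further: Alexa488 bead fluorescence after subtracting the streptavidin-only scavenger bead signal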
Target sequence (Q99759 whole entry, looked up): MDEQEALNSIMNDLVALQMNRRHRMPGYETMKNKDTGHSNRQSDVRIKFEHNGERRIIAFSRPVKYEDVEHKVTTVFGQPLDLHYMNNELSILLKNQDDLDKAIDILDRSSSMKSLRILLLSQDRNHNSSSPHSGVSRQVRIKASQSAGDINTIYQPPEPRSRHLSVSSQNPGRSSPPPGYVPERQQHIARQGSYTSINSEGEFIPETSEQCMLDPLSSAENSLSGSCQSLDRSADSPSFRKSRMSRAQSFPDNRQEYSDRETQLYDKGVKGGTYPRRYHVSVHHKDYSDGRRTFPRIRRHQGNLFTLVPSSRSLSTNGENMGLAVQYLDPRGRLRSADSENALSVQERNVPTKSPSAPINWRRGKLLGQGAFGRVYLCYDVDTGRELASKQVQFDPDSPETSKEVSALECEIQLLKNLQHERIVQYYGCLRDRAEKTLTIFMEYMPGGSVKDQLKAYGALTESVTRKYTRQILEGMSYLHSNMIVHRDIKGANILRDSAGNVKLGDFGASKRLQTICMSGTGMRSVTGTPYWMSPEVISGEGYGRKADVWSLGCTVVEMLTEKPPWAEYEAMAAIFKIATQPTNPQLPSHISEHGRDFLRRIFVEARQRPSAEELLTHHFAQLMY
Rce1 inhib = yeast Rce1p protease inhibitors, primary screen, biochemical, fluorescence, cell-free homogeneous. yeast membranes, quenched prenylated peptide cleavage fluorescence. calls only. CAAX prenyl protease 2 (Saccharomyces cerevisiae (strain ATCC 204508 / S288c)), Q03530. actives 0.27% (n = 290,000);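 active means fall in fluorescence gain of 50% or more versus controls, with final raw signal at or below 3038400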;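 further: plate controls were neutral control wells for no effect and wells lacking membranes for full effect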
UBC13 inh = UBC13 polyubiquitin chain formation inhibitors, primary screen, biochemical, TR-FRET, uHTS; AID 485273, 2010; inhibition, % at 20 µM; Ubiquitin-conjugating enzyme E2 N (Homo sapiens), P61088; actives 0.47% (n = 330,000); in the data active means inhibition above about 45%, passing the limit was not always enough
MEKK2wt PB1 HTS = modulators of MEK5 binding to wildtype MEKK2, primary screen, biochemical, multiplex bead flow cytometry, Alexa488-MEK5; actives 1.1% (n = 290,000); AID 1531, 2009; binding response (% of control), % at 10 µM; Alexa488-MEK5 binding to MEKK2 WT; actives lie on both sides; in the data active means binding response below about 67% or above about 130%
MEKK2wt confirm = modulators of MEK5 binding to wildtype MEKK2, confirmation, biochemical, single concentration, multiplex bead flow cytometry. shares compounds with MEKK3 PB1 HTS. Alexa488-MEK5 binding to MEKK2 WT; actives lie on both sides. binding response (% of control), % at 10 µM. actives 2.4% (n = 5,900); in the data active means binding response below about 16% or above about 210%; inactive means in between
MEKK2mut-MEK5 = mutant MEKK2 PB1-MEK5 binding signal retest – biochemical, single concentration, multiplex bead flow cytometry, confirmation; Alexa488-MEK5 binding to MEKK2 mutant; percent response, % at 10 µM; shares compounds with MEKK3 PB1 HTS; actives 2% (n = 5,900); AID 1893, 2009; in the data active means percent response mostly above about 71%, no sharp cut-off; inactive means mostly below about 38%;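 further: higher means compound restores mutant binding toward wildtype level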
MEKK3 confirm = MEKK3 wild-type PB1 binding to MEK5, inhibitors, confirmation, biochemical, bead multiplex flow cytometry, single concentration, wildtype | shares compounds with MEKK3 PB1 HTS | binding response (% of control), % at 10 µM | Alexa488-MEK5 binding to MEKK3; hits give low values | actives 1.8% (n = 5,900) | AID 1894, 2009;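 active means binding response below 72% of control, or above a set upper limit, though filed actives all read lower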;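 further: 100% = DMSO only wells and 0% = binding blocked by excess unlabeled MEK5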
An asterisk follows results filed as active; [ ] = another dose, or the depositor's remark.

`O=C(C[n+]1cccc2ccccc21)c1ccccc1` gave MEKK2 mut-MEK5 -4, MEKK3 PB1 HTS 98, Rce1 inhib inactive, UBC13 inh -13 and MEKK2wt PB1 HTS 93.
`O=C(Nc1ccc2c(c1)C(=O)OC2)c1ccc(F)cc1F` gave MEKK2 mut-MEK5 -25, MEKK3 PB1 HTS 85, Rce1 inhib inactive, UBC13 inh -1 and MEKK2wt PB1 HTS 85.
For CSc1ccc(/C=N/NC(=O)CN2CCN(Cc3ccc(Cl)cc3)CC2)cc1 the results were MEKK2 mut-MEK5 2, MEKK3 PB1 HTS 137*, Rce1 inhib inactive, UBC13 inh 27, MEKK2wt PB1 HTS 111, MEKK2wt confirm 111, MEKK2mut-MEK5 9 and MEKK3 confirm 103.
`Cc1cc2nc(SCCOC(=O)Nc3cccc(Cl)c3)nc(C)c2cc1C` gave MEKK2 mut-MEK5 1, MEKK3 PB1 HTS 153*, Rce1 inhib inactive, UBC13 inh 10, MEKK2wt PB1 HTS 111, MEKK2wt confirm 98, MEKK2mut-MEK5 -3 and MEKK3 confirm 102.
Screening NC(=O)NC(=O)Nc1ccccc1Cl returned MEKK2 mut-MEK5 7, MEKK3 PB1 HTS 130*, Rce1 inhib inactive, UBC13 inh 10, MEKK2wt PB1 HTS 125, MEKK2wt confirm 101, MEKK2mut-MEK5 -3 and MEKK3 confirm 95.
For CC(=O)Nc1ccc(OCC(O)Cn2c(C)nc3ccccc32)cc1 (stereo unspecified) the results were MEKK2 mut-MEK5 10, MEKK3 PB1 HTS 101, UBC13 inh 6 and MEKK2wt PB1 HTS 106.
O=C(NNS(=O)(=O)c1ccc2ccccc2c1)c1cccs1 was read as MEKK2 mut-MEK5 0, MEKK3 PB1 HTS 144*, Rce1 inhib inactive, UBC13 inh -3, MEKK2wt PB1 HTS 103, MEKK2wt confirm 99, MEKK2mut-MEK5 -1 and MEKK3 confirm 101.
Screening C=CCn1c(SCC(=O)N2CCOCC2)nnc1C(C)NC(=O)c1ccccc1 (stereo unspecified) returned MEKK2 mut-MEK5 9, MEKK3 PB1 HTS 106, Rce1 inhib inactive, UBC13 inh -11 and MEKK2wt PB1 HTS 111.
`O=C(c1ccc(Cl)nc1)N1CCc2ccccc2C1` gave MEKK2 mut-MEK5 -46, MEKK3 PB1 HTS 14*[inhibitor], Rce1 inhib inactive, UBC13 inh 5, MEKK2wt PB1 HTS 21*[inhibitor], MEKK2wt confirm 98, MEKK2mut-MEK5 0 and MEKK3 confirm 102.
For COCCCNCCCCSc1ccc(Cl)cc1 the results were MEKK2 mut-MEK5 -1, MEKK3 PB1 HTS 52*[inhibitor], Rce1 inhib inactive, UBC13 inh -2, MEKK2wt PB1 HTS 93, MEKK2wt confirm 104, MEKK2mut-MEK5 4 and MEKK3 confirm 101.
`COc1ccc(/C=C/C(=O)c2ccc3c(c2)OCCO3)cc1[N+](=O)[O-]` gave MEKK2 mut-MEK5 6, MEKK3 PB1 HTS 132*, Rce1 inhib inactive, UBC13 inh 9, MEKK2wt PB1 HTS 120, MEKK2wt confirm 97, MEKK2mut-MEK5 -3 and MEKK3 confirm 97.
For CC1(C)C(=O)OC(c2cccn2-c2ccc([N+](=O)[O-])cc2)C2(CCCCC2)C1=O (stereo unspecified) the results were MEKK2 mut-MEK5 -1, MEKK3 PB1 HTS 89, Rce1 inhib inactive, UBC13 inh 2 and MEKK2wt PB1 HTS 98.
Cc1onc(-c2ccccc2)c1-c1nnc(CN2CCN(S(=O)(=O)c3ccccc3F)CC2)o1 was read as UBC13 inh 10.
`CSc1ccc(NC(=O)NCCCN2CCC(Cc3ccccc3)CC2)cc1` gave MEKK2 mut-MEK5 30*, MEKK3 PB1 HTS 111, Rce1 inhib inactive, UBC13 inh 28, MEKK2wt PB1 HTS 162*, MEKK2wt confirm 185, MEKK2mut-MEK5 40 and MEKK3 confirm 112.
For O=C1CC(c2ccc3c(c2)OCCO3)Oc2ccccc21 (stereo unspecified) the results were MEKK2 mut-MEK5 -2, MEKK3 PB1 HTS 95, Rce1 inhib inactive, UBC13 inh 1 and MEKK2wt PB1 HTS 102.
`O=C(C1=C[C@H](c2ccc(C(F)(F)F)cc2)C[C@H](OCCCCO)O1)N1CCN(Cc2ccccc2)CC1` gave MEKK2 mut-MEK5 -4, MEKK3 PB1 HTS 99, Rce1 inhib inactive, UBC13 inh 16 and MEKK2wt PB1 HTS 96.
For Clc1ccc(-c2csc(N/N=C/c3ccc4c(c3)OCO4)n2)cc1 the results were MEKK2 mut-MEK5 1, MEKK3 PB1 HTS 136*, UBC13 inh -11, MEKK2wt PB1 HTS 107, MEKK2wt confirm 100, MEKK2mut-MEK5 -4 and MEKK3 confirm 102.
Screening CCCOc1cccc(C(=O)NCCNC(=O)c2cnccn2)c1 returned MEKK2 mut-MEK5 -5, MEKK3 PB1 HTS 102, Rce1 inhib inactive, UBC13 inh 6 and MEKK2wt PB1 HTS 100.
`S=C(Nc1ccc(Br)cc1)N1CCCC1` gave MEKK2 mut-MEK5 0, MEKK3 PB1 HTS 131*, Rce1 inhib inactive, UBC13 inh -13, MEKK2wt PB1 HTS 113, MEKK2wt confirm 102, MEKK2mut-MEK5 -4 and MEKK3 confirm 102.
`CC(C)OCCCN1CN(S(=O)(=O)c2ccccc2)c2nc3ccccc3nc21` gave MEKK2 mut-MEK5 -66, MEKK3 PB1 HTS 6.0*[inhibitor], Rce1 inhib inactive, UBC13 inh -1, MEKK2wt PB1 HTS 11*[inhibitor], MEKK2wt confirm 107, MEKK2mut-MEK5 2 and MEKK3 confirm 104.
`Cn1c(N)c(N2CCN(c3ccccc3)CC2)c(=O)[nH]c1=O` gave MEKK2 mut-MEK5 -6, MEKK3 PB1 HTS 94, Rce1 inhib inactive, UBC13 inh -2 and MEKK2wt PB1 HTS 93.
